# Changes are numbered by the printed parent chain.
# Assays:
# Assay in all cases: PBM; 200 nM protein, PBS
# Details in all cases: dsDNA, one strand shown
# VENTX [1] = target: T1, VENTX (Homo sapiens, UniProt O95231 78-163, R121Q)
# T1 sequence: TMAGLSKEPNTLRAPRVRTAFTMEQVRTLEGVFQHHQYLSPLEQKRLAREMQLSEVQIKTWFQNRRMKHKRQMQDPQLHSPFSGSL
# HOXA4 [2] = target: HOXA4 (Homo sapiens, UniProt Q00056 201-287, W262R)
# HOXA7 [3] = target: HOXA7 (Homo sapiens, UniProt P31268 116-202)
# ALX4 = ALX4 (Homo sapiens, UniProt Q9H161 200-286)
# PRRX1 [4] = target: PRRX1 (Homo sapiens, UniProt P54821 80-166, F113S)
# VENTX [5] = target: T2, VENTX (Homo sapiens, UniProt O95231 78-163, Y115F)
# T2 sequence: T1 sequence with Y38F, Q44R
# HOXB6 = HOXB6 (Homo sapiens, UniProt P17509 132-218, K202E)
# HOXA2 [6] = target: HOXA2 (Homo sapiens, UniProt O43364 129-215, R185T)
# HOXA4 [7] = target: HOXA4 (Homo sapiens, UniProt Q00056 201-287, R217L)
# HOXB4 = HOXB4 (Homo sapiens, UniProt P17483 148-234, V174I)
# PAX4 = target: T3, PAX4 (Homo sapiens, UniProt O43316 9-242, R200Q)
# T3 sequence: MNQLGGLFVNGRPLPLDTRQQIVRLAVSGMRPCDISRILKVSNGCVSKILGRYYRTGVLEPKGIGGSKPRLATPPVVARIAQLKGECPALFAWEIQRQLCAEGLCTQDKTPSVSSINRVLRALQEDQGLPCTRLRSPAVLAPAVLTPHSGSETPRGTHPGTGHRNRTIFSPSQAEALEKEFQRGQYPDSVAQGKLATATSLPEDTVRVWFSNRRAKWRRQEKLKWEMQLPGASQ
# HOXA2 [8] = target: HOXA2 (Homo sapiens, UniProt O43364 129-215, R185K)
# HOXA4 [9] = target: HOXA4 (Homo sapiens, UniProt Q00056 201-287)
# VAX1 [10] = target: VAX1 (Homo sapiens, UniProt Q5SQQ9 86-172, T142I)
# HOXA7 [11] = target: HOXA7 (Homo sapiens, UniProt P31268 116-202, W177C)
# HOXA4 [12] = target: HOXA4 (Homo sapiens, UniProt Q00056 201-287, W262F)
# PRRX1 [13] = target: PRRX1 (Homo sapiens, UniProt P54821 80-166)
# VAX1 [14] = target: VAX1 (Homo sapiens, UniProt Q5SQQ9 86-172, K157R)
# MSX2 [15] = target: MSX2 (Homo sapiens, UniProt P35548 130-214)
# MSX2 [16] = target: MSX2 (Homo sapiens, UniProt P35548 130-214, F161Y)
# Sequence of MSX2 (Homo sapiens, UniProt P35548 130-214, F161Y) (P35548 130-214 F161Y): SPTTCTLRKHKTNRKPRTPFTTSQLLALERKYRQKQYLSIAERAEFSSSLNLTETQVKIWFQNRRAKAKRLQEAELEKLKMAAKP
# Sequence of ALX4 (Q9H161 200-286): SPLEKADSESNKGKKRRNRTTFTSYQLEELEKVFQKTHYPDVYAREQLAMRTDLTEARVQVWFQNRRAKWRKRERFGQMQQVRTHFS
# Sequence of HOXA4 (Homo sapiens, UniProt Q00056 201-287, R217L) (Q00056 201-287 R217L): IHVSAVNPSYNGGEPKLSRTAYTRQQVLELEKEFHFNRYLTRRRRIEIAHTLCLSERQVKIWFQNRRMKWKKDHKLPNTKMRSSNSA
# Sequence of PRRX1 (Homo sapiens, UniProt P54821 80-166) (P54821 80-166): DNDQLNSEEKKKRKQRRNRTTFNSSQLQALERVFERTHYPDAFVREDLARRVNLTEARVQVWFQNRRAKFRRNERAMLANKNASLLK
# Sequence of HOXA4 (Homo sapiens, UniProt Q00056 201-287) (Q00056 201-287): as the sequence (Q00056 201-287 R217L) above, with L17R counted along it
# Sequence of HOXA7 (Homo sapiens, UniProt P31268 116-202, W177C) (P31268 116-202 W177C): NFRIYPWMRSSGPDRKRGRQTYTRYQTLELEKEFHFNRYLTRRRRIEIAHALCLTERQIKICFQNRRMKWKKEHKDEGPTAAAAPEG
# Sequence of VAX1 (Homo sapiens, UniProt Q5SQQ9 86-172, T142I) (Q5SQQ9 86-172 T142I): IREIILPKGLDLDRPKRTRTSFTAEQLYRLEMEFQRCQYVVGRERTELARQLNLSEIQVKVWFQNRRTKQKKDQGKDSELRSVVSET
# Sequence of PRRX1 (Homo sapiens, UniProt P54821 80-166, F113S) (P54821 80-166 F113S): as the sequence (P54821 80-166) above, with F34S counted along it
# Sequence of HOXB4 (P17483 148-234 V174I): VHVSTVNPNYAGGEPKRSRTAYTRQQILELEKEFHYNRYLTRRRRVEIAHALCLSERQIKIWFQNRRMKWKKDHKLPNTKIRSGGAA
# Sequence of HOXA4 (Homo sapiens, UniProt Q00056 201-287, W262R) (Q00056 201-287 W262R): as the sequence (Q00056 201-287 R217L) above, with L17R, W62R counted along it
# Sequence of HOXA2 (Homo sapiens, UniProt O43364 129-215, R185T) (O43364 129-215 R185T): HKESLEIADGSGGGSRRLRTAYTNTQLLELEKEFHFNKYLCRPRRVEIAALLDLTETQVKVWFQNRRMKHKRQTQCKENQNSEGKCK
# Sequence of HOXA7 (Homo sapiens, UniProt P31268 116-202) (P31268 116-202): as the sequence (P31268 116-202 W177C) above, with C62W counted along it
# Sequence of HOXA2 (Homo sapiens, UniProt O43364 129-215, R185K) (O43364 129-215 R185K): as the sequence (O43364 129-215 R185T) above, with T57K counted along it
# Sequence of HOXA4 (Homo sapiens, UniProt Q00056 201-287, W262F) (Q00056 201-287 W262F): as the sequence (Q00056 201-287 R217L) above, with L17R, W62F counted along it
# Sequence of HOXB6 (P17509 132-218 K202E): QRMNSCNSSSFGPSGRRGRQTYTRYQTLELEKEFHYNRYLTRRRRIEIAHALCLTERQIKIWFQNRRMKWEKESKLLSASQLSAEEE
# Sequence of VAX1 (Homo sapiens, UniProt Q5SQQ9 86-172, K157R) (Q5SQQ9 86-172 K157R): as the sequence (Q5SQQ9 86-172 T142I) above, with I57T, K72R counted along it
# Sequence of MSX2 (Homo sapiens, UniProt P35548 130-214) (P35548 130-214): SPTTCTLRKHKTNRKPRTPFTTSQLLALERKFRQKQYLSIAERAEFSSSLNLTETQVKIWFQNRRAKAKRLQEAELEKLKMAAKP
Sequence,binding signal (VENTX [1]),binding signal (HOXA4 [2]),binding signal (HOXA7 [3]),binding signal (ALX4),binding signal (PRRX1 [4]),binding signal (VENTX [5]),binding signal (HOXB6),binding signal (HOXA2 [6]),binding signal (HOXA4 [7]),binding signal (HOXB4),binding signal (PAX4),binding signal (HOXA2 [8]),binding signal (HOXA4 [9]),binding signal (VAX1 [10]),binding signal (HOXA7 [11]),binding signal (HOXA4 [12]),binding signal (PRRX1 [13]),binding signal (VAX1 [14]),binding signal (MSX2 [15]),binding signal (MSX2 [16])
ATTAATGA,"12.2 upbm affinity estimate (log intensity, higher = more binding, comparable within an allelic series)","10.8 upbm affinity estimate (log intensity, higher = more binding, comparable within an allelic series)","12 upbm affinity estimate (log intensity, higher = more binding, comparable within an allelic series)","13.8 upbm affinity estimate (log intensity, higher = more binding, comparable within an allelic series)","11.2 upbm affinity estimate (log intensity, higher = more binding, comparable within an allelic series)","12.1 upbm affinity estimate (log intensity, higher = more binding, comparable within an allelic series)","10.3 upbm affinity estimate (log intensity, higher = more binding, comparable within an allelic series)","13.3 upbm affinity estimate (log intensity, higher = more binding, comparable within an allelic series)","12.9 upbm affinity estimate (log intensity, higher = more binding, comparable within an allelic series)","14.1 upbm affinity estimate (log intensity, higher = more binding, comparable within an allelic series)","12.1 upbm affinity estimate (log intensity, higher = more binding, comparable within an allelic series)","13.7 upbm affinity estimate (log intensity, higher = more binding, comparable within an allelic series)","14.2 upbm affinity estimate (log intensity, higher = more binding, comparable within an allelic series)","13.4 upbm affinity estimate (log intensity, higher = more binding, comparable within an allelic series)","8.94 upbm affinity estimate (log intensity, higher = more binding, comparable within an allelic series)","12.2 upbm affinity estimate (log intensity, higher = more binding, comparable within an allelic series)","13.3 upbm affinity estimate (log intensity, higher = more binding, comparable within an allelic series)","13.3 upbm affinity estimate (log intensity, higher = more binding, comparable within an allelic series)",,
ATAATTAT,"11.9 upbm affinity estimate (log intensity, higher = more binding, comparable within an allelic series)","10.9 upbm affinity estimate (log intensity, higher = more binding, comparable within an allelic series)","12 upbm affinity estimate (log intensity, higher = more binding, comparable within an allelic series)","14.2 upbm affinity estimate (log intensity, higher = more binding, comparable within an allelic series)","11.7 upbm affinity estimate (log intensity, higher = more binding, comparable within an allelic series)","11.8 upbm affinity estimate (log intensity, higher = more binding, comparable within an allelic series)","10.3 upbm affinity estimate (log intensity, higher = more binding, comparable within an allelic series)","13.6 upbm affinity estimate (log intensity, higher = more binding, comparable within an allelic series)","12.7 upbm affinity estimate (log intensity, higher = more binding, comparable within an allelic series)","14.5 upbm affinity estimate (log intensity, higher = more binding, comparable within an allelic series)","12.3 upbm affinity estimate (log intensity, higher = more binding, comparable within an allelic series)","13.8 upbm affinity estimate (log intensity, higher = more binding, comparable within an allelic series)","14.3 upbm affinity estimate (log intensity, higher = more binding, comparable within an allelic series)","13.3 upbm affinity estimate (log intensity, higher = more binding, comparable within an allelic series)","9.06 upbm affinity estimate (log intensity, higher = more binding, comparable within an allelic series)","12.1 upbm affinity estimate (log intensity, higher = more binding, comparable within an allelic series)","13.6 upbm affinity estimate (log intensity, higher = more binding, comparable within an allelic series)","13.3 upbm affinity estimate (log intensity, higher = more binding, comparable within an allelic series)","14 upbm affinity estimate (log intensity, higher = more binding, comparable within an allelic series)","13.6 upbm affinity estimate (log intensity, higher = more binding, comparable within an allelic series)"
GCAAGGGC,,"9.8 upbm affinity estimate (log intensity, higher = more binding, comparable within an allelic series)",,,,,,,"9.73 upbm affinity estimate (log intensity, higher = more binding, comparable within an allelic series)","7.22 upbm affinity estimate (log intensity, higher = more binding, comparable within an allelic series)",,,"9.73 upbm affinity estimate (log intensity, higher = more binding, comparable within an allelic series)",,,"9.87 upbm affinity estimate (log intensity, higher = more binding, comparable within an allelic series)",,,,
CTAATTAG,"13 upbm affinity estimate (log intensity, higher = more binding, comparable within an allelic series)","10.8 upbm affinity estimate (log intensity, higher = more binding, comparable within an allelic series)","11.9 upbm affinity estimate (log intensity, higher = more binding, comparable within an allelic series)","14.7 upbm affinity estimate (log intensity, higher = more binding, comparable within an allelic series)","12 upbm affinity estimate (log intensity, higher = more binding, comparable within an allelic series)","12.8 upbm affinity estimate (log intensity, higher = more binding, comparable within an allelic series)","10.2 upbm affinity estimate (log intensity, higher = more binding, comparable within an allelic series)","14.2 upbm affinity estimate (log intensity, higher = more binding, comparable within an allelic series)","12.6 upbm affinity estimate (log intensity, higher = more binding, comparable within an allelic series)","14.2 upbm affinity estimate (log intensity, higher = more binding, comparable within an allelic series)","13.1 upbm affinity estimate (log intensity, higher = more binding, comparable within an allelic series)","14.3 upbm affinity estimate (log intensity, higher = more binding, comparable within an allelic series)","14.2 upbm affinity estimate (log intensity, higher = more binding, comparable within an allelic series)","14.1 upbm affinity estimate (log intensity, higher = more binding, comparable within an allelic series)","8.87 upbm affinity estimate (log intensity, higher = more binding, comparable within an allelic series)","12.6 upbm affinity estimate (log intensity, higher = more binding, comparable within an allelic series)","13.7 upbm affinity estimate (log intensity, higher = more binding, comparable within an allelic series)","14.3 upbm affinity estimate (log intensity, higher = more binding, comparable within an allelic series)","14.2 upbm affinity estimate (log intensity, higher = more binding, comparable within an allelic series)","13.9 upbm affinity estimate (log intensity, higher = more binding, comparable within an allelic series)"

# — PMC11006913
